# Screening data (PubChem)
# sEH inh: inhibitors of human soluble epoxide hydrolase; recombinant human sEH enzymatic activity assay; inhibition, % at 2 µM; hit rate 0.34% among 91,000; AID 707; in the data active = inhibition above about 80%
# Target sequence (P34913 whole entry, looked up): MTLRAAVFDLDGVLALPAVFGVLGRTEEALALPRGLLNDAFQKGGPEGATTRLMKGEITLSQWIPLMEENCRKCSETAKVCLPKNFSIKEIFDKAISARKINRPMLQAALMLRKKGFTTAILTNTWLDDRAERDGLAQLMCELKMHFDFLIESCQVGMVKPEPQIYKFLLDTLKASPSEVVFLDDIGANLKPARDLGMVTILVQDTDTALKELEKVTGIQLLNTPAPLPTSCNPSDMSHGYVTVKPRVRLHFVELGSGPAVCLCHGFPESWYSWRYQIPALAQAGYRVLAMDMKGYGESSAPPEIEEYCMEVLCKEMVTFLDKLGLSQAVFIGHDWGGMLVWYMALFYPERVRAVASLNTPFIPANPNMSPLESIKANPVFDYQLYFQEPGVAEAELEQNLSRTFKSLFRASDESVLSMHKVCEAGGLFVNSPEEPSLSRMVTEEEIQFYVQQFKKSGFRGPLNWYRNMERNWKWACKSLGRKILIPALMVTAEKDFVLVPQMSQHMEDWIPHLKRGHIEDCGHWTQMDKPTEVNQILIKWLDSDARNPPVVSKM
# Phagocytosis inh: blocks phagocytosis by macrophages. J774A.1 macrophage IgG-bead phagocytosis, imaging. inhibition, % at 5 µM. hit rate 0.07% among 110,000. AID 1029;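 active = inhibition above the mean of the plate negative controls plus 5 SD, cut at about 13% in these data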;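 note: phagocytic index as fraction of beads internalized from green versus red external bead signal; plate controls were DMSO negative control for no effect and cytochalasin-D positive control for full effect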
# MRP1 act: activators of MRP-1 | viability increase, % at 10 µM | AID 799 | H69AR cells + doxorubicin, viability rescue, CellTiter-Glo | hit rate 0.61% among 140,000;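 active = viability gain under doxorubicin at or above a set limit, the compound median plus 3 SD, cut at about 4.7% in these data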;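 note: MRP-1 overexpressing cells given doxorubicin 25 µM after compound pretreatment; 18-22 h compound pretreatment then 72 h with doxorubicin before readout; 0% = doxorubicin-only wells and 100% = vehicle-treated cells without doxorubicin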
# MRP reversal: reverses drug resistance mediated by MRP. AID 602. hit rate 0.04% among 85,000. H69AR cells + 2 uM doxorubicin, CellTiter-Glo, 72 h. differential viability (reversal), % at 10 µM;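 active = viability drop by adding the cancer drug above about 55%, with treated viability meeting a 40% cutoff, limit read from the data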;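 note: viability without doxorubicin minus viability with 2 µM doxorubicin for each compound; larger differential means the compound sensitizes cells more to doxorubicin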
# SDO1 yeast rescue: sdo1-depleted yeast growth rescue | S. cerevisiae sdo1-depleted JHY4D growth rescue, OD600 30 h; stronger effect = higher value; pdr5 snq2 efflux-pump mutant strain | z-score at 10 µM | hit rate 0.21% among 140,000;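 active = z-score above 3 at both the 24 hr and the 30 hr optical density reads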;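 note: z-score against mean and SD of all compound wells on the same plate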
# sEH act: soluble epoxide hydrolase (human) activation; P34913; purified human sEH enzymatic activity, activator screen; activation, % at 2 µM; hit rate 0.04% among 91,000; in the data active = activation above about 37%
# * hit, by the source's call; . = no result shown; [ ] = another dose, or the depositor's remark. The list is not random: actives were taken first. Their share in the collection is about 1%.
SMILES,sEH inh,Phagocytosis inh,MRP1 act,MRP reversal,SDO1 yeast rescue,sEH act
COc1ccc(C(=O)NC(=S)NCc2ccc(-c3nc4ccccc4o3)cc2)cc1OC,-10,-2,-4,-2,-1.1,7
CC12CCC(c3nnc(SCc4ccc(Cl)cc4)nc31)C2(C)C (stereo unspecified),5,.,5.7*,14,-1.4,0
Cc1ccc(Nc2cnn(C34CC5CC(CC(CC(=O)O)(C5)C3)C4)c(=O)c2Cl)cc1,-9,.,0,3,2.6,9
Cc1noc(C)c1COc1cccc(C(=O)Nc2ccc(OCc3ccccc3)cc2)c1,32,0,-3,3,-0.98,-33
CN1CCN(c2oc(COc3ccc(-c4ccccc4)cc3)nc2C#N)CC1,2,0,-4,5,-1.4,2
CC1=C(C(=O)OCC(C)C)C(c2cccc(F)c2)N2C(=O)C(C)SC2=N1 (stereo unspecified),-21,-1,1,-6,-0.8,24
Cc1ccccc1C(=O)O/N=C/c1c(N2CCOCC2)n(C)c2ccccc12,3,23*[artifact],-4,.,-2.3,-1
Cc1ccc(NC(=O)CNC(=O)c2cccs2)cc1S(=O)(=O)Nc1ccc(Cl)cc1,.,-2,7.0*,.,-0.64,.
O=C(NCc1ccc2c(c1)OCO2)C1CCN(c2ccc(S(=O)(=O)N3CCCC3)cc2)CC1,86*,-1,-3,.,-1,-86
CNC[C@H](O)c1ccc(O)c(O)c1,.,.,7.1*,.,0.32,.
COC(=O)CSc1nc(NC(C)=O)nc(C)c1Br,-2,0,-1,6,-0.3,0
O=C(Nc1ccc(Cl)cc1)N1CCSCC1,61,0,-1,4,-0.8,-61
O=C(CCCOc1ccc(Cl)cc1Cl)N/N=C\C1CCCCC1,99*,.,-2,.,-0.22,-98
COc1ccc(N(CCCN2C(=O)c3cccc4cccc(c34)C2=O)C(=O)c2cccs2)cc1,.,-15,-2,.,-0.71,.
O=S(=O)(Cc1ccccc1)c1cnc2ccccc2n1,-3,.,-5,-2,0.22,4
O=C(COc1ccc(Cl)cc1Cl)NNC(=S)Nc1ccc(F)cc1,28,1,-3,.,-2.3,-28
CN=C1S/C(=C\c2cc(C)n(-c3ccccc3F)c2C)C(=O)N1C,3,2,5.9*,.,-0.8,-1
Cn1c(C(=O)NCc2cccs2)cc2oc3ccccc3c21,.,-2,4,.,-0.64,.
COc1ccc(C(=O)NCCn2cc(SCC(=O)Nc3nnc(C)s3)c3ccccc32)cc1,1,.,7.9*,-35,1.3,4
Cc1ccc(NC(=S)Nc2ccc(Br)cc2)cc1,2,.,-4,.,0.42,-2
Nn1c(SCC(=O)Nc2ccccc2F)nc2ccccc2c1=O,1,3,8.8*,11,-1.4,2
Oc1ccc(/C=N/NC2=NCCCCC2)cc1,-12,-1,-1,.,0.98,11
Cc1onc(-c2c(F)cccc2Cl)c1C(=O)Nc1sc2c(c1C(N)=O)CCC2,-7,-1,-1,-53,-1.4,11
Fc1ccccc1NC(=S)N1CCN(Cc2ccccc2)CC1,.,-5,1,.,1.9,.
COc1cccc(/C=N/NC(=O)Cn2nc(C)c([N+](=O)[O-])c2C)c1O,.,-12,6.6*,.,1.8,.
SMILES,sEH inh,Phagocytosis inh,MRP1 act,MRP reversal,SDO1 yeast rescue,sEH act
Cc1nnc(NC(=O)c2ccccc2F)s1,.,.,2,21,0.86,.
Cc1ccc(S(=O)(=O)NC(C)(C)CSc2ccccn2)cc1,.,-12,0,.,-1.2,.
CCC(Sc1nc2ccccc2s1)C(=O)Nc1nnc(C)s1 (stereo unspecified),-3,-3,10*,.,-1.2,2
O=C(Nc1ncn[nH]1)c1ccc(Cl)c(S(=O)(=O)Nc2ccc(Cl)cc2)c1,.,-5,4.8*,.,0.55,.
Cc1ccccc1N1CCN(C(=O)c2ccccc2NC(=O)C2CC=CCC2C(=O)O)CC1 (stereo unspecified),-6,0,0,.,-0.11,6
CCOC(=O)CSc1nc(N)nc(C)c1Br,.,.,19*,4,0.73,.
Cc1ccc(N=Cc2c(O)n(-c3nccs3)c(=O)c3ccccc23)cc1,.,0,3,.,-0.61,.
C=CCOc1c(Br)cc(CNn2nnnc2N)cc1OC,-16,0,0,0,-0.45,14
CCOC(=O)C1=C(C)Nc2sc(C(=O)c3ccc(C)cc3)c(N)c2C1c1ccc(C(=O)OC)cc1 (stereo unspecified),.,8,6.5*,.,0.94,.
O=C(CCN1C(=O)/C(=C\c2ccccc2)SC1=S)NNC(=O)c1cccnc1,.,-7,8.8*,.,-1.2,.
CCN(CC)c1ccc(/C=C(\C#N)c2nc(-c3cccs3)c(NC(C)=O)s2)cc1,.,-11,-1,.,0.21,.
